Reference: PubChem BioAssay
Values without a mark were called inactive. No rule for the calls is given here.

target: Pantothenate synthetase (Mycobacterium tuberculosis (strain ATCC 25618 / H37Rv)) (UniProt P9WIL5); assay: Recombinant Mtb pantothenate synthetase (PanC) inhibitors, coupled enzyme, confirmatory (AID 375); details: coupled enzyme assay; at 10 µM, hits give high values;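 also: 0% = full reaction with vehicle and 100% = no enzyme background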
Sequence (P9WIL5 whole entry, looked up): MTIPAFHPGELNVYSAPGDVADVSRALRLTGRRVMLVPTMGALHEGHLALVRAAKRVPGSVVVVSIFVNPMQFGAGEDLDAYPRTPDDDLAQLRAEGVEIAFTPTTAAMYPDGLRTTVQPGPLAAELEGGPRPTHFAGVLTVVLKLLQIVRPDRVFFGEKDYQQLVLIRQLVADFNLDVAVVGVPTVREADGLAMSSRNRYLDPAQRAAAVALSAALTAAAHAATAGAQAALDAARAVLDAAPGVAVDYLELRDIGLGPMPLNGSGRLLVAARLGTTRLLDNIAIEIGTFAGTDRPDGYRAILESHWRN

`CSc1nnc(-c2nnc(SC)n2-c2ccccc2)n1-c1ccccc1` and `N#Cc1ccccc1NC(=O)CSc1nnc(-c2ccccc2)n1-c1ccccc1` are the same in inhibition: 0% for the first, 0% for the second.

First: CCCCOC(=O)n1c(SCC(=O)N(CC)CC)nc2ccccc21
Second: CCOC(=O)c1[nH]c2ccccc2c1NC(=O)C(CC)CC
The inhibition of the first is lower: 0% for the first, 8% for the second.

Going from `CC(CCc1ccccc1)NCc1ccncc1` (stereo not given) to `CCn1c(CNc2ccc(C)cc2)nnc1SCC(=O)NCc1ccccc1`, the inhibition falls from 5% to 0%.

Compared with `Cc1sc2ncnc(OCC(=O)N3CCN(S(=O)(=O)c4ccccc4)CC3)c2c1C`, `Cc1ccc(C)c(N2CCN(C(=O)c3ccc(CS(=O)(=O)c4ccccc4C)o3)CC2)c1` is higher in inhibition: 0% for the first, 8% for the second.

Compared with `COc1ccc(C(C)NC(=O)c2ccoc2C)cc1OC` (stereo not given), `COc1ccc(/C(O)=C2/C(=O)C(=O)N(CCCN(C)C)C2c2ccc(Cl)cc2)cc1OC` (stereo not given) is lower in inhibition: 5% for the first, 3% for the second.

`CCCCc1cc(=O)oc2cc(C)cc(OC(C)C(=O)O)c12` (stereo not given) and `CCN(C(=O)CCc1nc(-c2ccccc2F)no1)c1cc(OC)ccc1OC` are the same in inhibition: 0% for the first, 0% for the second.

Compared with `O=C(NC1CCS(=O)(=O)C1)OC1CCCCC1` (stereo not given), `COC(=O)CC1C(=O)NCCN1C(=O)NC1CCCCC1` (stereo not given) is higher in inhibition: 0% for the first, 1% for the second.

`CC(NC(=O)c1ccccc1NC(=O)c1ccco1)C(=O)O` (stereo not given) and `Cc1csc2nc(CNC(=O)c3ccco3)cn12` are the same in inhibition: 0% for the first, 0% for the second.

Going from `CC(=O)NC1CC2CCCC(C1)N2CC(=O)Nc1ccccc1` (stereo not given) to `COc1cc2c(N3CCOCC3)cc(O)c(CC(=O)Nc3ccccc3)c2cc1OC`, the inhibition rises from 3% to 7%.

Going from `Cc1cc(C)cc(N2C(=O)CC(N3CCOCC3)C2=O)c1` (stereo not given) to `COc1ccc(C(=O)NCCC(C)C)cc1S(=O)(=O)N1CCOCC1`, the inhibition rises from 0% to 9%.

Compared with `O=C(COC(=O)c1ccc(NS(=O)(=O)c2ccc3c(c2)OCCO3)cc1)NCC1CCCO1` (stereo not given), `O=C(CSc1ncnc2c1cnn2Cc1ccccc1)Nc1ccc2c(c1)OCCO2` is higher in inhibition: 2% for the first, 5% for the second.

First: Cc1ccccc1NC(=O)C1Cc2ccccc2C(=O)O1 (stereo not given)
Second: C=CCn1c(=O)c2ccccc2n2c(SC(C)C(=O)Nc3nc(-c4ccccc4)cs3)nnc12 (stereo not given)
The inhibition of the first is lower: 0% for the first, 4% for the second.

First: CCOC(=O)Cn1ncc(-c2ccccc2)c1N
Second: CCN(CCO)C(=O)CC(c1ccccc1)c1cc(Br)ccc1O (stereo not given)
The inhibition of the first is higher: 6% for the first, 5% for the second.

Going from `O=C1N[C@@H](Cc2cnc[nH]2)C(=O)N2CCC[C@@H]12` to `CN1CCCc2cc(C#N)c(=O)[nH]c21`, the inhibition rises from 0% to 5%.

`Cc1ccc(C)c2[nH]c(=O)c(CCNC(=O)c3ccc(S(=O)(=O)N(C)C)cc3)cc12` and `COc1cccc(NS(=O)(=O)c2cc(C)sc2C)c1` are the same in inhibition: 0% for the first, 0% for the second.

First: O=C(NCCO)c1cc2ccccc2cc1O
Second: COc1ccccc1NC(=O)C1=C(C)Nc2nc(CCCO)nn2C1c1cccnc1 (stereo not given)
The inhibition of the first is lower: 0% for the first, 1% for the second.

`COc1cc2c(C#N)c(N3CCN(c4ccccc4OC)CC3)nc(N)c2c(N)n1` and `COc1ccccc1NC1=C(C)C(=O)CC1` are the same in inhibition: 0% for the first, 0% for the second.

Going from `CN(C)CCCN1c2ccccc2Sc2ccc(C(F)(F)F)cc21` to `Cc1cc(C)n(C(=O)CNC(=O)C2COc3ccccc3O2)n1` (stereo not given), the inhibition rises from 0% to 1%.

Compared with `CCC(=O)N1CCc2cc(Br)cc(S(=O)(=O)N3CCCCCC3)c21`, `C1CCN=C(Nc2nc3c(s2)CCCC3)CC1` is higher in inhibition: 0% for the first, 3% for the second.

Going from `c1coc(Cn2nnnc2CN2CCN(C3CCCC3)CC2)c1` to `O=S(=O)(NCC(O)COCc1ccco1)c1cccs1` (stereo not given), the inhibition rises from 0% to 2%.
